Experiment [1] deals with Tyrosine-protein kinase SYK (Homo sapiens) (UniProt P43405). To be noted: at 10 µM.
For experiment [2], the target named is T1, Mitogen-activated protein kinase kinase kinase 7 (Homo sapiens) (UniProt O43318).
T1 sequence (whole entry): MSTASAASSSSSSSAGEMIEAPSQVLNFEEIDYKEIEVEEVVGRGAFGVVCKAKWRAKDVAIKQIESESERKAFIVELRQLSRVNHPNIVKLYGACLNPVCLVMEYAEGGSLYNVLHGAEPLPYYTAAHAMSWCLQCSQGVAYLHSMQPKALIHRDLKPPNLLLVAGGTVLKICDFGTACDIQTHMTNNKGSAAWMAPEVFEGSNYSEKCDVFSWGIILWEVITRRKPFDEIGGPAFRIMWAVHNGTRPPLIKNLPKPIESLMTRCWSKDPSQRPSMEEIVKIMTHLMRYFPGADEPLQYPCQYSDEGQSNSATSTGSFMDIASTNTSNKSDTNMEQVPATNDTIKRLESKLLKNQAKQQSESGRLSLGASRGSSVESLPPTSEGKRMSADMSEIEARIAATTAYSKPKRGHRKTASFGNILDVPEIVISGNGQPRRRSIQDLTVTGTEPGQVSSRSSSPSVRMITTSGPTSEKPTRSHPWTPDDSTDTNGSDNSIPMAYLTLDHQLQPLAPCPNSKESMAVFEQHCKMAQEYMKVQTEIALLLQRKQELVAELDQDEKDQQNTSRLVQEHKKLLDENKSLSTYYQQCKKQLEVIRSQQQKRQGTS
To be noted: at 1 µM.

Experiment [3] deals with T1, Mitogen-activated protein kinase kinase kinase 7 (Homo sapiens). As to conditions: at 10 µM.
For experiment [4], the target named is T2, Serine/threonine-protein kinase TAO1 (Homo sapiens) (UniProt Q7L7X3).
T2 sequence (whole entry): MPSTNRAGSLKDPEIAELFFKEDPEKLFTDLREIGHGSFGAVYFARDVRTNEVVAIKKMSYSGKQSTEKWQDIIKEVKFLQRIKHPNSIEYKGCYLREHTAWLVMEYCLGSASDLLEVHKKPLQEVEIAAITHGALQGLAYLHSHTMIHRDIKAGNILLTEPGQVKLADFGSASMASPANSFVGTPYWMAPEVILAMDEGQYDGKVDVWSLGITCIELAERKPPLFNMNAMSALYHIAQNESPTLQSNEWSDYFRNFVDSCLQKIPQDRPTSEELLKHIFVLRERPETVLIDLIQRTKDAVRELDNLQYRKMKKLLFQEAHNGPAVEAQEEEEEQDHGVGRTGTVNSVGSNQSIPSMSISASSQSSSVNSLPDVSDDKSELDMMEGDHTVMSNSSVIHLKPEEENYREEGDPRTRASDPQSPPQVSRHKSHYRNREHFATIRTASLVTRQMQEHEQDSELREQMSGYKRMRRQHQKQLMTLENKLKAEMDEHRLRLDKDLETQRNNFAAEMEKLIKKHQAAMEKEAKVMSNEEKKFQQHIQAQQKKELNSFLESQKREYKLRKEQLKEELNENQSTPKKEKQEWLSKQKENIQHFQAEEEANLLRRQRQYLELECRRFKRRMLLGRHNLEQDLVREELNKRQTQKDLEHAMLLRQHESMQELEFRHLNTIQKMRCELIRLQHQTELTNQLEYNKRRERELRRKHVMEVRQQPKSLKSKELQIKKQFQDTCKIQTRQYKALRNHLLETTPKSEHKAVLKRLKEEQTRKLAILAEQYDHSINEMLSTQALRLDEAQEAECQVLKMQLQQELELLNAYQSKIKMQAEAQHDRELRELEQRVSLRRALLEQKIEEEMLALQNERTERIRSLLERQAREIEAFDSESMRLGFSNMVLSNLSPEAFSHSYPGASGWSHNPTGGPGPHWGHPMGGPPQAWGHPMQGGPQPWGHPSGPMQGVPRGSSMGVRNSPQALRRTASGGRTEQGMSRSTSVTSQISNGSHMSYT
As to conditions: at 1 µM.

Experiment [5] deals with T2, Serine/threonine-protein kinase TAO1 (Homo sapiens). To be noted: at 10 µM.
The target of experiment [6] is T3, Serine/threonine-protein kinase TAO2 (Homo sapiens) (UniProt Q9UL54).
T3 sequence (whole entry): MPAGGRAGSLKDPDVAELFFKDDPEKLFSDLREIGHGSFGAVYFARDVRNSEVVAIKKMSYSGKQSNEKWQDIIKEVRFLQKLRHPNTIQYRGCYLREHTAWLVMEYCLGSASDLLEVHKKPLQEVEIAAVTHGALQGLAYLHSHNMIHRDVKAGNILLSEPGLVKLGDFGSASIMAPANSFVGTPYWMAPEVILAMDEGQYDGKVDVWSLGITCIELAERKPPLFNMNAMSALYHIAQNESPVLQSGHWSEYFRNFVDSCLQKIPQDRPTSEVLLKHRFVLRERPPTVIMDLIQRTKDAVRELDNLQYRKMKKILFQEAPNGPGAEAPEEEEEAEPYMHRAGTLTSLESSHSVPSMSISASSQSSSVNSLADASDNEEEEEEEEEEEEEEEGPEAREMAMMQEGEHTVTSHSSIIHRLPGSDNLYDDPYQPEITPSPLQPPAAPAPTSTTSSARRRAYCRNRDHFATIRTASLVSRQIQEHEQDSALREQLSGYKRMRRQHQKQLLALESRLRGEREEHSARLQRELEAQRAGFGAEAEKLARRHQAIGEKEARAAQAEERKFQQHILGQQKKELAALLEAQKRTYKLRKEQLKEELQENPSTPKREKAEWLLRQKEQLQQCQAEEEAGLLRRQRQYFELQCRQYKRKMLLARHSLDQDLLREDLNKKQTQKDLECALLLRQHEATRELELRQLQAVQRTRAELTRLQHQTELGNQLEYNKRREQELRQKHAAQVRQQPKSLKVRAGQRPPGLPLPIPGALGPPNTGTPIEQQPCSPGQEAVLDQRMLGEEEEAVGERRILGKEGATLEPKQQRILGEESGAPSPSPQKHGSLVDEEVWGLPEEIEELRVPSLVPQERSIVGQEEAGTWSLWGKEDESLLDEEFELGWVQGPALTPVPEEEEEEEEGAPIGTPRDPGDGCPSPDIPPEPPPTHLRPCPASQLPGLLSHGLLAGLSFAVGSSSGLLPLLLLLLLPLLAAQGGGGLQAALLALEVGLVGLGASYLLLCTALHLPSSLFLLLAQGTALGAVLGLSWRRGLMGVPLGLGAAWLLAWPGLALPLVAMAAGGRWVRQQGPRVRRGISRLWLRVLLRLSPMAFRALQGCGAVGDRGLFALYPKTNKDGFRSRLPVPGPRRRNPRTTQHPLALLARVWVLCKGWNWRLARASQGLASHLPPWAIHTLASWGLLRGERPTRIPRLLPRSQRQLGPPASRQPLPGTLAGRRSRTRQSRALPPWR
To be noted: at 1 µM.

Experiment [7] has as its target T3, Serine/threonine-protein kinase TAO2 (Homo sapiens). To be noted: at 10 µM.
In experiment [8] the target is T4, Serine/threonine-protein kinase TAO3 (Homo sapiens) (UniProt Q9H2K8).
T4 sequence (whole entry): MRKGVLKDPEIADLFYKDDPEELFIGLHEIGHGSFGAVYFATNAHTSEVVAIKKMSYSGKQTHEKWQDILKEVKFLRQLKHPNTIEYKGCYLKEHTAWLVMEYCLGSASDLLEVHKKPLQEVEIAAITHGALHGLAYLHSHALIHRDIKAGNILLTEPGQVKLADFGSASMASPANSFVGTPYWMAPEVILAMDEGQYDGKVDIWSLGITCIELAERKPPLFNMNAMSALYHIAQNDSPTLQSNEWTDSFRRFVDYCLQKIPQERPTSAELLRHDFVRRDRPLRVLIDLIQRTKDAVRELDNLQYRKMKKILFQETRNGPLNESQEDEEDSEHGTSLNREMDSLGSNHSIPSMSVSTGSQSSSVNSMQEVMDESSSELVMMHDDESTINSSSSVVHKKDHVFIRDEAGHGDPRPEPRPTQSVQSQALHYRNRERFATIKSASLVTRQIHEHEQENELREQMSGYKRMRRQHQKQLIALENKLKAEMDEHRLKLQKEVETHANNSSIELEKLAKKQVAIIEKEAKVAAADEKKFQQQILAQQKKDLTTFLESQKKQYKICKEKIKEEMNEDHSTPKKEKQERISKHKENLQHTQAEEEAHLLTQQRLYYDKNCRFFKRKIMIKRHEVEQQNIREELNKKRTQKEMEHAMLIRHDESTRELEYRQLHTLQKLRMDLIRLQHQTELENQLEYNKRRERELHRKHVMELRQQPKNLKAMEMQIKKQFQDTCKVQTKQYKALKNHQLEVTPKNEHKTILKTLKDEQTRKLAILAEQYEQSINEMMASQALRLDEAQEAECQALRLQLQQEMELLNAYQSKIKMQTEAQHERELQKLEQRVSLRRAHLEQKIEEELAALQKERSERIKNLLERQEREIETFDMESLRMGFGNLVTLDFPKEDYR
To be noted: at 1 µM.

The target of experiment [9] is T4, Serine/threonine-protein kinase TAO3 (Homo sapiens). To be noted: at 10 µM.
For experiment [10], the target named is T5, Serine/threonine-protein kinase TBK1 (Homo sapiens) (UniProt Q9UHD2).
T5 sequence (whole entry): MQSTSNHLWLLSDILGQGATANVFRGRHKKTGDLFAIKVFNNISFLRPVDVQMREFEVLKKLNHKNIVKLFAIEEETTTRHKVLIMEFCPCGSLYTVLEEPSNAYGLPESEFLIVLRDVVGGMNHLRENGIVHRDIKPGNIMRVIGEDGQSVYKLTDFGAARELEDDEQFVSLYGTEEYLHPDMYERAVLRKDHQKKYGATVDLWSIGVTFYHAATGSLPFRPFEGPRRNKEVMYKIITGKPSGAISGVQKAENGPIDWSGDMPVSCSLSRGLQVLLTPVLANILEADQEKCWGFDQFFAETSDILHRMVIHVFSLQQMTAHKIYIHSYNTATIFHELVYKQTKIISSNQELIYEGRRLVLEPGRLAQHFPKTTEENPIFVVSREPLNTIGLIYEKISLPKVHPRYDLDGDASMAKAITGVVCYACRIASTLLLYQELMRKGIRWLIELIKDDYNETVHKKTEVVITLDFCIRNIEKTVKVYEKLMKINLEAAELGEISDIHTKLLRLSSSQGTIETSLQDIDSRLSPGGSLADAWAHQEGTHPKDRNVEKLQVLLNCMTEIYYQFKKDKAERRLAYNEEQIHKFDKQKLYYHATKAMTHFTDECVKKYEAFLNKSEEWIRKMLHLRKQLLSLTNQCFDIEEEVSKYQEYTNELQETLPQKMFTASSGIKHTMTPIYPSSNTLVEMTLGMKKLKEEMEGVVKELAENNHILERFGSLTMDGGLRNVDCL
To be noted: at 1 µM.

Molecules are shown by their SMILES.

`O=C1Nc2cc(Br)ccc2/C1=C1/Nc2ccccc2/C1=N\O`: the residual activity in [1] was 37%; in experiment [2], 89%; in [3], 81%; in experiment [4], 68%; in [5], 58%; in experiment [6], 75%. Moreover, the residual activity in experiment [7] came to 91%; in experiment [8], 68%; in experiment [9] it was 82%; in experiment [10], 8%.

Values taken from ChEMBL document CHEMBL2218924, “A broad activity screen in support of a chemogenomic map for kinase signalling research and drug discovery” (Biochem J, 2013).
